Mtb hypoxia rep = inhibitors of hypoxia-regulated fluorescent reporter in Mycobacterium tuberculosis. M. tuberculosis hypoxia-regulated fluorescent reporter, fluorescence. fluorescence inhibition, % (no concentration beside the values). 0.1% of 300,000 active. AID 1159583; in the data active means fluorescence inhibition mostly above about 23%, no sharp cut-off; inactive means mostly below about 17%
Sa ugtP lethal = kills S. aureus RN4220 lacking UgtP. 0.54% of 330,000 active. S. aureus RN4220 ugtP deletion, OD600 growth, 16 h. AID 1259309. growth inhibition, % (no concentration beside the values); in the data active means growth inhibition above about 68%
Sa RN4220 lethal = kills Staphylococcus aureus RN4220 | inhibition, % (concentration not given with the values) | S. aureus RN4220 growth, OD600, 16 h | 0.33% of 330,000 active; in the data active means inhibition above about 85%
BJeLR viability = kills HRASV12-expressing BJeLR cells; BJeLR (HRASV12) viability, CellTiter-Glo ATP luminescence, 48 h; AID 1554; inhibition, % (concentration not given with the values); 0.17% of 300,000 active; in the data active means inhibition above about 50%
CCHFV vOTU inh = blocks the CCHF virus ovarian tumor domain protease; CCHFV vOTU protease, Pep-AMC fluorescence; inhibition, % at 11.5 µM; 0.55% of 370,000 active; AID 651958; in the data active means inhibition above about 30%
RecA intein inh = blocks M. tuberculosis RecA intein splicing; cell-free RecA intein splicing, fluorescence; inhibition, % (test concentration not listed); 0.75% of 290,000 active; in the data active means inhibition above about 30%
Target sequence (P9WHJ3 whole entry, looked up): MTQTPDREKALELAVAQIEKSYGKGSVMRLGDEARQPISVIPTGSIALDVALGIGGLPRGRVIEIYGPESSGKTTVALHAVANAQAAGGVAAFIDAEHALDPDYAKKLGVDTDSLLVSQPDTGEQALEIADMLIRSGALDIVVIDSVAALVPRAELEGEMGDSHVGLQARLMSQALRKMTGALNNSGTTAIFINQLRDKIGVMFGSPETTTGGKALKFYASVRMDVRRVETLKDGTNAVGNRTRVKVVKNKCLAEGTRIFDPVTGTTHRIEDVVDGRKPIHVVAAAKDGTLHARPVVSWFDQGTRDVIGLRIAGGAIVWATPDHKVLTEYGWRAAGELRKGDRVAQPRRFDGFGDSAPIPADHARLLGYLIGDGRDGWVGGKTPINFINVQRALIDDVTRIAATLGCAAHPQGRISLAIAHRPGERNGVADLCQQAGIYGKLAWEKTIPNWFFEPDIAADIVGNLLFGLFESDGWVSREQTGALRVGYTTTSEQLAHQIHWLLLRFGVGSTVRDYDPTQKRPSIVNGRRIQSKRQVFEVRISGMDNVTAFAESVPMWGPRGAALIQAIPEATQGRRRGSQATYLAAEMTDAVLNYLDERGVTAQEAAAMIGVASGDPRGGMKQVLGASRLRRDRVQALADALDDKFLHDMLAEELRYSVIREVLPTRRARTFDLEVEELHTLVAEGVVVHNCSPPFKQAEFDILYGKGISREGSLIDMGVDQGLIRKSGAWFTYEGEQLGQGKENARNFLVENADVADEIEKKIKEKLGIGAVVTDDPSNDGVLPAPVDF
GFP chromophore = counter-screen: blocks GFP chromophore formation; shares compounds with RecA intein inh; cell-free GFP chromophore formation, fluorescence; EC50, µM; 83% of 2,100 active; AID 434968; call rule not given here
Large screens that a line does not name were inactive (follow-up assays come after a bar, where shown). A selection: hits, their analogues and other compounds. The true share with any hit is near 1.6%.

CCCN(CC(=O)Nc1ccccc1C)C(=O)C1CCN(S(=O)(=O)c2ccc(C)c(C)c2)CC1	none (no result: Mtb hypoxia rep, Sa ugtP lethal, Sa RN4220 lethal, BJeLR viability, RecA intein inh)
COC(=O)C1=C(c2ccc(S(C)(=O)=O)cc2)CC2CCC1N2C(=O)NCc1cccc2ccccc12 (configuration not stated)	none (no result: BJeLR viability, CCHFV vOTU inh, RecA intein inh)
CCOC(=O)CS(=O)(=O)c1nc(-c2ccc(F)cc2)cc(C(F)(F)F)n1	RecA intein inh 74 (no result: Mtb hypoxia rep, CCHFV vOTU inh) | GFP chromophore 6
COc1ccc(-n2c(O)c(C=NNS(=O)(=O)c3cc(C)ccc3C)c3ccccc3c2=O)cc1OC	none (no result: BJeLR viability, CCHFV vOTU inh, RecA intein inh)
CCCc1[nH][nH]c(=O)c1C(c1ccccc1)C(C#N)C#N (configuration not stated)	RecA intein inh 62 | GFP chromophore 20
CC(C)(C)OC(=O)N1CCN(C(=O)C(Cc2ccc(O)cc2)n2cc(CCO)nn2)CC1 (configuration not stated)	none (no result: BJeLR viability, CCHFV vOTU inh, RecA intein inh)
c1cc(-c2cn(CC3CCC(C4CCC(Cn5cc(-c6ccsc6)nn5)O4)O3)nn2)cs1 (configuration not stated)	none (no result: BJeLR viability, CCHFV vOTU inh, RecA intein inh)
O=C1C(Cl)=C(NCCN2CCCCC2)C(=O)c2ccccc21	RecA intein inh 48 (no result: CCHFV vOTU inh) | GFP chromophore 26
COc1ccc(C(=O)Nc2ccncc2)cc1[N+](=O)[O-]	RecA intein inh 39 | GFP chromophore inactive
O=C(C/C=N\OCc1c(Cl)cccc1Cl)Oc1ccc(Cl)cc1Cl	RecA intein inh 45 (no result: Mtb hypoxia rep, Sa ugtP lethal, Sa RN4220 lethal) | GFP chromophore 27
Oc1cccc(NC(=S)N=Nc2c(O)[nH]c3ccc(Br)cc23)c1	none
COc1ccc(Nc2ccc3c(c2)=NC2(CCCCC2)[N+]=3[O-])cc1	RecA intein inh 79 | GFP chromophore 10
COc1ccc(-c2ncncc2-c2csc(C)n2)c(O)c1OC	none
FC(F)(F)c1nnc(-c2ccccc2)nc1Oc1ccc(Cl)cc1Cl	RecA intein inh 61 (no result: Mtb hypoxia rep) | GFP chromophore 0.45
CCCCCC(O)c1cc2ccccc2c(=O)o1 (configuration not stated)	none (no result: BJeLR viability, CCHFV vOTU inh, RecA intein inh)
COc1ccc(-c2nnc(Sc3nc4ccccc4o3)c3ccccc23)cc1	RecA intein inh 53 | GFP chromophore 1.5
CCc1nnc(NS(=O)(=O)c2ccc(NC=CC(=O)c3ccc(C)cc3)cc2)s1	none (no result: BJeLR viability, CCHFV vOTU inh, RecA intein inh)
CC(=O)Nc1ccc(C(C)=NNC(=O)c2ccc(CN3CCOCC3)cc2)cc1	none (no result: BJeLR viability, CCHFV vOTU inh, RecA intein inh)
CSc1ccc(C(c2c(C)[nH][nH]c2=O)c2c(C)[nH][nH]c2=O)cc1	RecA intein inh 98 (no result: Mtb hypoxia rep, Sa ugtP lethal, Sa RN4220 lethal) | GFP chromophore 0.57
OC(c1ccc(F)c(F)c1)c1ncc(-c2cccc(C(F)(F)F)c2)[nH]1 (configuration not stated)	none (no result: Mtb hypoxia rep, Sa ugtP lethal, Sa RN4220 lethal, BJeLR viability, RecA intein inh)
COc1ccc(-c2cc(C(F)(F)F)nc(S(C)(=O)=O)n2)cc1	RecA intein inh 72 | GFP chromophore 14
CC(CCc1ccccc1)NC(=O)COC(=O)c1cc(NS(=O)(=O)c2ccc(Cl)c([N+](=O)[O-])c2)ccc1O (configuration not stated)	RecA intein inh 38 | GFP chromophore inactive
COC(=O)COc1ccc(C(c2c(C)[nH][nH]c2=O)c2c(C)[nH][nH]c2=O)cc1	RecA intein inh 98 | GFP chromophore 0.69
CC(=NNc1cccc(C(F)(F)F)c1)c1ccc(O)cc1	none (no result: BJeLR viability, CCHFV vOTU inh, RecA intein inh)
COc1cc2c(cc1OC)C1(Nc3c-2c(Cc2ccccc2)nn3-c2ccccc2)C(=O)Nc2ccccc21 (configuration not stated)	RecA intein inh 35 | GFP chromophore inactive
CC(C)c1oc(=O)cc2c1C(O)C1OC(=O)[C@@]3(C)CCC(O)[C@@]2(C)C13 (some centres not stated)	none (no result: BJeLR viability, CCHFV vOTU inh, RecA intein inh)
Cc1cc(C(=O)NN=Cc2ccco2)n[nH]1	none (no result: BJeLR viability, CCHFV vOTU inh, RecA intein inh)
CC/C(=C/c1ccccc1)c1cccc2[nH]c3c(OC)cccc3c12	none (no result: Mtb hypoxia rep, Sa ugtP lethal, Sa RN4220 lethal)
CC(Oc1ccc(F)cc1)C(=O)Oc1ccc(N(C)S(=O)(=O)c2ccccc2)cc1 (configuration not stated)	RecA intein inh 39 | GFP chromophore inactive
CCOC(=O)Cc1[nH]nc2c1C(c1ccoc1)C(C#N)=C(N)O2 (configuration not stated)	RecA intein inh 65 | GFP chromophore 26
CC(C)C[C@H]1C(=O)N2CCC[C@H]2[C@]2(O)O[C@](NC(=O)[C@@H]3C=C4c5cccc6[nH]c(Br)c(c56)CC4N(C)C3)(C(C)C)C(=O)N12 (some centres not stated)	RecA intein inh 56 (no result: Mtb hypoxia rep, Sa ugtP lethal, Sa RN4220 lethal) | GFP chromophore inactive
Cc1[nH]nc2c1C(c1ccoc1)C(C#N)=C(N)O2 (configuration not stated)	RecA intein inh 84 | GFP chromophore 18
COc1ccc(NC(=O)Nc2c(O)ccc3ccccc23)cc1	RecA intein inh 59 | GFP chromophore 15
CCOC(=O)c1ccc(OS(=O)(=O)c2ccccc2)c(OC)c1	none
N#C/C(=C\c1c(Cl)cccc1Cl)c1nn(-c2ccccc2)c(-n2cccc2)c1C#N	none
CC=C1C[N+]2(C)CCC34C(=C(C=O)C1CC32)Nc1ccccc14 (configuration not stated)	none (no result: BJeLR viability, CCHFV vOTU inh, RecA intein inh)
O=C(O)c1cccc(Cn2c(Cl)c(C=NNC(=O)c3ccc(O)cc3)sc2=O)c1	none (no result: BJeLR viability, CCHFV vOTU inh, RecA intein inh)
O=C(CC1CC=CCC(NC(=O)OCC2c3ccccc3-c3ccccc32)C(=O)OCC(Cc2ccccc2)NC1=O)NC(CO)Cc1ccccc1 (configuration not stated)	none (not shown: Mtb hypoxia rep, BJeLR viability, CCHFV vOTU inh, RecA intein inh)
COc1ccc(NS(=O)(=O)c2ccc(O)c(NC(=O)c3cc4c(C)nn(-c5ccc(F)cc5)c4s3)c2)cc1	Sa ugtP lethal 83.7 (no result: CCHFV vOTU inh)
C=CCn1c(-c2cccnc2Cl)nc2cc(Cl)c(Cl)cc21	none
NC(Cc1cc(I)c(O)c(I)c1)C(=O)O (configuration not stated)	none (no result: BJeLR viability, CCHFV vOTU inh, RecA intein inh)
Cc1cc(=O)cc(C)n1-c1ccc(O)cc1	none
C=CCn1c(-c2cccnc2Cl)nc2ccccc21	RecA intein inh 85.3 | GFP chromophore inactive
O=C(NN=Cc1cc(Br)c(O)c(Br)c1O)c1cccnc1	none (no result: BJeLR viability, CCHFV vOTU inh, RecA intein inh)
COc1cc(C(c2c(C)[nH][nH]c2=O)c2c(C)[nH][nH]c2=O)ccc1OS(=O)(=O)c1ccccc1	RecA intein inh 95 | GFP chromophore 0.44
COc1ccc(S(=O)(=O)Nc2c(O)ccc3ccccc23)cc1OC	RecA intein inh 96 | GFP chromophore 4.6
O=C1c2cccc3cccc(c23)C(=O)C1(O)O	none
CC(O)CCC(C)OC1OC(C)C(O)CC1O (configuration not stated)	none (no result: BJeLR viability, CCHFV vOTU inh, RecA intein inh)
CC(NC(=O)c1nc[nH]c1C(=O)N1CCN(C(=O)OC(C)(C)C)CC1)C(=O)OC(C)(C)C (configuration not stated)	none (no result: BJeLR viability, CCHFV vOTU inh, RecA intein inh)

Screening results (PubChem BioAssay)
